Measured values as given in PubChem BioAssay (NCI).
The panel holds about 83,000 compounds, 20% with a hit somewhere; the sample as a whole holds those more often.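 Single-dose data. Exposure time 48 hours. Values below 10 considered active.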

What was measured:
Test in all cases: NCI-60 one-dose screen, 48 h (100 = growth as untreated, 0 = no growth, -100 = all killed)
Settings in all cases: 10 µM unless noted
NCI-H23 lung = system: NCI-H23 lung
NCI-H226 lung = system: NCI-H226 lung
NCI-H322M lung = system: NCI-H322M lung
HOP-62 NSCLC = system: HOP-62 NSCLC
NCI-H460 lung = system: NCI-H460 lung
HOP-92 NSCLC = system: HOP-92 NSCLC
NCI-H522 lung = system: NCI-H522 lung
A549/ATCC NSCLC = system: A549/ATCC NSCLC
786-0 renal = system: 786-0 renal
COLO 205 colon = system: COLO 205 colon
DU-145 prostate = system: DU-145 prostate
K-562 leukemia = system: K-562 leukemia
MALME-3M melanoma = system: MALME-3M melanoma
MDA-MB-231 breast = system: MDA-MB-231 breast
RXF 393 renal = system: RXF 393 renal
SF-268 CNS = system: SF-268 CNS
SF-295 CNS = system: SF-295 CNS
SF-539 CNS = system: SF-539 CNS
UACC-257 melanoma = system: UACC-257 melanoma
M14 melanoma = system: M14 melanoma

Measured: growth

O=c1cc(Cl)nc2ccccn12
inactive: NCI-H23 lung 98.8% | NCI-H226 lung 106% | NCI-H322M lung 107% | HOP-62 NSCLC 103% | NCI-H460 lung 106% | HOP-92 NSCLC 94% | NCI-H522 lung 99.7% | A549/ATCC NSCLC 107% | 786-0 renal 108% | COLO 205 colon 127% | DU-145 prostate 110% | K-562 leukemia 110% | MALME-3M melanoma 117% | MDA-MB-231 breast 120% | RXF 393 renal 106% | SF-268 CNS 112% | SF-295 CNS 106% | SF-539 CNS 102% | UACC-257 melanoma 107% | M14 melanoma 107%

CC1(C)CC(=O)C=C(N)C1
inactive: NCI-H23 lung 88.1% | NCI-H226 lung 103% | NCI-H322M lung 106% | HOP-62 NSCLC 103% | NCI-H460 lung 121% | HOP-92 NSCLC 109% | NCI-H522 lung 89.6% | A549/ATCC NSCLC 94.8% | 786-0 renal 106% | COLO 205 colon 134% | DU-145 prostate 128% | K-562 leukemia 146% | MALME-3M melanoma 155% | MDA-MB-231 breast 104% | RXF 393 renal 94.4% | SF-268 CNS 110% | SF-295 CNS 98.7% | SF-539 CNS 127% | UACC-257 melanoma 87.2% | M14 melanoma 102%

Cc1ccc(O)c(N)c1
inactive: NCI-H23 lung 121% | NCI-H226 lung 97% | NCI-H322M lung 98.1% | HOP-62 NSCLC 132% | NCI-H460 lung 103% | HOP-92 NSCLC 126% | NCI-H522 lung 70.6% | A549/ATCC NSCLC 98.7% | 786-0 renal 115% | COLO 205 colon 117% | DU-145 prostate 122% | K-562 leukemia 113% | MALME-3M melanoma 103% | MDA-MB-231 breast 92.8% | RXF 393 renal 117% | SF-268 CNS 112% | SF-295 CNS 131% | SF-539 CNS 103% | UACC-257 melanoma 111% | M14 melanoma 108%

O=C(O)c1ccc(OCc2ccccc2)cc1
inactive: NCI-H23 lung 95.5% | NCI-H226 lung 90.2% | NCI-H322M lung 93.5% | HOP-62 NSCLC 93% | NCI-H460 lung 108% | HOP-92 NSCLC 93.2% | NCI-H522 lung 92.4% | A549/ATCC NSCLC 94.5% | 786-0 renal 99.4% | COLO 205 colon 104% | DU-145 prostate 109% | K-562 leukemia 108% | MALME-3M melanoma 102% | MDA-MB-231 breast 92.7% | RXF 393 renal 112% | SF-268 CNS 106% | SF-295 CNS 96.2% | SF-539 CNS 97.5% | UACC-257 melanoma 89.9% | M14 melanoma 103%

Cc1cccc(-[n+]2noc(N)n2)c1
inactive: NCI-H23 lung 85.5% | NCI-H226 lung 80.8% | NCI-H322M lung 87.7% | HOP-62 NSCLC 87.3% | NCI-H460 lung 80.9% | HOP-92 NSCLC 65% | NCI-H522 lung 50.9% | A549/ATCC NSCLC 102% | 786-0 renal 93.8% | COLO 205 colon 95.7% | DU-145 prostate 75.4% | K-562 leukemia 20.2% | MALME-3M melanoma 86.4% | MDA-MB-231 breast 53.7% | RXF 393 renal 99.1% | SF-268 CNS 81.9% | SF-295 CNS 84.5% | SF-539 CNS 91.6% | UACC-257 melanoma 95.2% | M14 melanoma 88.4%

CCOC(=O)c1c(C)[nH]c(C)c1C=O
inactive: NCI-H23 lung 98.8% | NCI-H226 lung 99.6% | NCI-H322M lung 102% | HOP-62 NSCLC 86.9% | NCI-H460 lung 99.8% | HOP-92 NSCLC 81.9% | NCI-H522 lung 93.7% | A549/ATCC NSCLC 67.3% | 786-0 renal 91.8% | COLO 205 colon 110% | DU-145 prostate 114% | K-562 leukemia 94.7% | MALME-3M melanoma 108% | MDA-MB-231 breast 93% | RXF 393 renal 114% | SF-268 CNS 101% | SF-295 CNS 103% | SF-539 CNS 98.9% | UACC-257 melanoma 69.4% | M14 melanoma 100%

COc1cc(CC#N)c([N+](=O)[O-])cc1OC
inactive: NCI-H23 lung 96% | NCI-H226 lung 105% | NCI-H322M lung 105% | HOP-62 NSCLC 113% | NCI-H460 lung 106% | HOP-92 NSCLC 99.8% | NCI-H522 lung 102% | A549/ATCC NSCLC 102% | 786-0 renal 102% | COLO 205 colon 110% | DU-145 prostate 109% | K-562 leukemia 94.8% | MALME-3M melanoma 111% | MDA-MB-231 breast 99.9% | RXF 393 renal 112% | SF-268 CNS 103% | SF-295 CNS 110% | SF-539 CNS 102% | UACC-257 melanoma 103% | M14 melanoma 109%

CC(=O)Nc1ccc(O)c(C)c1
inactive: NCI-H23 lung 99.8% | NCI-H226 lung 95% | NCI-H322M lung 100% | HOP-62 NSCLC 98% | NCI-H460 lung 104% | HOP-92 NSCLC 100% | NCI-H522 lung 93.5% | A549/ATCC NSCLC 88.1% | 786-0 renal 105% | COLO 205 colon 109% | DU-145 prostate 109% | K-562 leukemia 98.6% | MALME-3M melanoma 98.8% | MDA-MB-231 breast 96.9% | RXF 393 renal 116% | SF-268 CNS 100% | SF-295 CNS 105% | SF-539 CNS 100% | UACC-257 melanoma 87.8% | M14 melanoma 100%
